{"source": "PubChem BioAssay AID602312", "about": "(The Scripps Research Institute Molecular Screening Center, 2012)", "target": "sn-1-specific diacylglycerol lipase ABHD11 (Mus musculus) (UniProt Q8K4F5)", "sequence (Q8K4F5 whole entry, looked up)": "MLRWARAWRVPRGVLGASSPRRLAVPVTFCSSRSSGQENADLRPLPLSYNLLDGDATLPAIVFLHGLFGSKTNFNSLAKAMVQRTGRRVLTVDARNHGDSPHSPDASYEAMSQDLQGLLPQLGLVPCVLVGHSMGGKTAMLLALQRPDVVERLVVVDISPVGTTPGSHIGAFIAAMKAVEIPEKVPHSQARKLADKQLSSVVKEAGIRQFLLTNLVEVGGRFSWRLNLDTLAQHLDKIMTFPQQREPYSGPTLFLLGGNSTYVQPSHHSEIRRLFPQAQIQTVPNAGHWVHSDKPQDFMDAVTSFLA", "experiment": "recombinant ABHD11 inhibition, late-stage follow-up, selectivity assay for DAGLb inhibitor project, biochemical, competitive gel ABPP, mouse, set 2 (AID 602312)", "note": "The source made the active and inactive calls.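 How the source made its calls: active means inhibition of at least 50% at 1 µM; inactive means inhibition below 50% at 1 µM.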", "data": [{"smiles": "COc1ccc(-c2ccc(-c3cn(C(=O)N4CCCCC4c4ccccc4)nn3)cc2)cc1", "note": "(stereo unspecified)", "values": [{"measurement": "outcome", "result": "inactive"}]}]}
